# Screening results as filed in PubChem BioAssay.
# The list is not random: actives were taken first. Their share in the collection is about 12%.
# JMJD2A Tudor: qHTS Assay for Inhibitors of JMJD2A-Tudor Domain; Lysine-specific demethylase 4A (Homo sapiens), O75164; AlphaScreen JMJD2A-Tudor / H3K4me3 peptide binding; Potency, µM (doses to about 114 µM), hits mostly inhibitors; 390,000 compounds, 4.4% hits; note: nearly all actives have a fitted effect of over 50% in size
# Sfp inh: qHTS Assay for Inhibitors of Bacillus subtilis Sfp phosphopantetheinyl transferase (PPTase) | Biochemical Sfp PPTase activity, qHTS | Potency, µM, usual class: inhibitors | 310,000 compounds, 3.5% hits | AID 1490, 2009;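 note: the enzyme is Sfp with the accession as filed and its product quenches rhodamine fluorescence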
#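 After 15 min at room temperature with compound, 15 nM Sfp received 5 uM rhodamine-CoA plus 12.5 uM BHQ-2-ybbR (50 mM Hepes pH 7.6, 10 mM MgCl2). Rate came from the fluorescence difference over 30 min, ex 525/em 598 nm.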
# G9a block: qHTS Assay for Inhibitors of Histone Lysine Methyltransferase G9a. 350,000 compounds, 8.8% hits. Histone-lysine N-methyltransferase EHMT2 (Homo sapiens), Q96KQ7. G9a H3K9 monomethylation, AlphaScreen, 2 h. Potency, µM (doses to about 102 µM), most hits filed as inhibitors; note: nearly all actives have a fitted effect of over 75% in size
# Target sequence (Q96KQ7 913-1193 limits assumed): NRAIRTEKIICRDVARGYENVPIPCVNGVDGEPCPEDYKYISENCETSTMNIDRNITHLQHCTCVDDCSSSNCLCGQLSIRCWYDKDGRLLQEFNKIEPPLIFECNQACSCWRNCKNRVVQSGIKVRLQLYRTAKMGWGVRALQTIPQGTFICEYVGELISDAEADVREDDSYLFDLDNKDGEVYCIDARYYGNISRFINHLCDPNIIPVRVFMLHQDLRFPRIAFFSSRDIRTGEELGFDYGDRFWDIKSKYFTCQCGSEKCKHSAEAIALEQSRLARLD
#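 Using a bead-based AlphaScreen, monomethylated H3K9 product from 2 h room-temperature reactions (G9a 20 nM, peptide 500 nM, SAM 20 uM) was detected with 0.5 ug/mL rabbit anti-H3K9me1 antibody.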
# HP1b binding inh: HTS for Inhibitors of HP1-beta Chromodomain Interactions with Methylated Histone Tails. 390,000 compounds, 0.56% hits. AlphaScreen HP1-beta / biotin-H3K9me3 peptide binding. Potency, µM (highest dose often 114 µM), hits mostly inhibitors. AID 540317, 2011; note: nearly all actives have a fitted effect of over 70% in size
# Target sequence (P83916 whole entry, looked up): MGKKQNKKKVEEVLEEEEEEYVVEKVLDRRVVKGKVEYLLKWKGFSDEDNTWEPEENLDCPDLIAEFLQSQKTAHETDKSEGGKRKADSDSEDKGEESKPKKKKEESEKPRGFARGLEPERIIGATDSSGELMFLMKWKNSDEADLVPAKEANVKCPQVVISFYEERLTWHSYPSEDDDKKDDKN
#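 AlphaScreen: HP1-beta (50 nM) preformed 30 min with biotin-H3(1-18)K9me3 peptide (50 nM) in PBS pH 7.4, 0.01% Tween-20. Compound added for 30 min at RT, then streptavidin donor/nickel chelate acceptor beads (10 ug/mL) for 30 min.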
# BAZ2B inh: qHTS Assay for Inhibitors of BAZ2B | Bromodomain adjacent to zinc finger domain protein 2B (Homo sapiens), Q9UIF8 | AlphaScreen BAZ2B-H3K14Ac peptide displacement | Potency, µM (highest dose often 114 µM), hits mostly inhibitors | 360,000 compounds, 4.4% hits; note: nearly all actives have a fitted effect of over 60% in size
#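 Multi-concentration screen (max 110 uM) measuring displacement of acetylated histone H3 peptide from BAZ2B by AlphaScreen, using 50 nM protein, 50 nM peptide and 10 ug/mL streptavidin donor plus Ni-chelate acceptor beads.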
# Hits are given with their value; . = inactive; ? = inconclusive; / = no result given; [ ] = another dose, or the depositor's remark. Calls come from the whole dose curve; as a rule, active = well fitted curve in the direction sought with a large enough effect; inconclusive = small, poorly fitted or top-dose-only effect, or another doubt; inactive = no such curve, though single readings can be large; an effect the other way counts as inactive or inconclusive.
SMILES,JMJD2A Tudor,Sfp inh,G9a block,HP1b binding inh,BAZ2B inh
Cc1cc(C(=O)OCC(=O)NCc2ccc(Cl)cc2)c(C)o1,.,.,.,.,.
O=C(Nc1nc2n(n1)C(c1ccccc1)C=C(c1ccccc1)N2)c1ccccc1 (configuration not stated),56µM,/,10µM,.,20µM
c1ccc(CN2CCN(Cc3cn4cccnc4n3)CC2)cc1,.,.,.,.,.
CCCCNS(=O)(=O)c1cccc(S(=O)(=O)N2CCCC2)c1,.,.,.,.,.
O=C(Nc1nc(-c2ccccn2)cs1)c1cc(S(=O)(=O)N2CCOCC2)ccc1F,79µM,/,?,.,22µM
Cc1ccc(NC(=O)c2cnccn2)cc1S(=O)(=O)N(C)C,.,.,.,.,.
NC(CSS(=O)(=O)O)=NCCC12CC3CC(CC(O)(C3)C1)C2,.,50µM,10µM,?,.
COc1ccc(NC(=O)CN(C)CC(=O)Nc2ccccc2SC)cc1,32µM,?,8.9µM,?,20µM
CCn1c(=O)c2cc(C(=O)N(CCN(C)C)Cc3ccccc3)sc2c2ccccc21,.,/,.,.,?
Cc1nnc(C)n1/N=C/c1ccc2c(c1)OCCO2,.,.,.,.,/
Cn1cc(-c2nc3ccccc3[nH]2)c2ccccc21,.,.,.,.,.
CC(Oc1ccccc1)C(=O)OCC(=O)Nc1sccc1C(N)=O (configuration not stated),.,/,.[12.7 µM],.,.
C=CCOc1c(Br)cc(CNc2ccc(NC(=O)C(C)C)c(OC)c2)cc1OC,35µM,.,.[0.501 µM],.,?
COC(=O)CN1C(=O)[C@H]2[C@@H](c3ccc(C)o3)N3C(=O)CN(Cc4ccc(-c5ccccc5)cc4)C(=O)[C@@]3(C)[C@H]2C1=O,.,13µM,40µM,.,.
CCn1cnc2cc(NCc3ccc(Br)cc3)ccc21,14µM,.,13µM,?,45µM
Cc1ccc2occ(C(=O)c3ccco3)c(=O)c2c1,.,.,.,.,.
Cc1cccc(C(=O)NCCNC(=O)c2cccnc2)c1,.,.,.,.,.
COc1ccc(C(=O)n2c(-c3ccco3)nc3ccccc32)cc1,.,.,.,.,.
C#CCSc1nccc(-c2nn(-c3ccc(C)cc3)ccc2=O)n1,79.4µM,79.4µM,.[12.7 µM],?,.
Cc1cc(C)c(OCC(=O)Nc2nc(-c3ccccn3)cs2)c(C)c1,.,.,44.7µM,.,50.1µM
O=C1C(Cl)=C(Nc2ccccc2O)C(=O)N1CCc1ccccc1,50µM,11µM,3.2µM,?,32µM
COc1ccc(C(=O)Nc2cccnc2)cc1OC,.,.,.,.,.
NC(=O)c1nsc(C(=O)N(Cc2ccc(F)cc2)C(C(=O)NC2CCCC2)c2ccco2)c1N (configuration not stated),.,.,?,.,.
CCOC(=O)N1CCc2c(sc3c2C(=O)NC(c2cc(OC)c(OC)c(OC)c2)N3)C1 (configuration not stated),?,/,?,.,?
S=C(c1ccc(-c2ccc(Cl)cc2)o1)N1CCCCC1,22.4µM,20µM,12.6µM,?,28.2µM
SMILES,JMJD2A Tudor,Sfp inh,G9a block,HP1b binding inh,BAZ2B inh
COc1cccc(/C=C/C(=O)N2CCN(S(=O)(=O)c3ccccc3)CC2)c1OC,.,.,50µM,.,?
CCOc1cc(S(=O)(=O)N2CCOCC2)ccc1F,.,.,.,.,.
OC(CN1CCCCC1)Cn1c2ccccc2c2cc(Br)ccc21 (configuration not stated),.,.,.,.,.
N#Cc1c(-c2cccs2)cc(-c2cccs2)[nH]c1=O,.,.,.,.,.
Cc1cc(C)c(NC(=O)C2CCN(c3nc4ccccc4[nH]3)CC2)c(C)c1,.,/,.,.,.
O=C(CCS(=O)(=O)c1ccc(Br)cc1)Nc1ccc2c(c1)OCO2,50.1µM,.,?,?,50.1µM
COc1cccc(/C=C2\SC(=S)N(NC(=O)c3ccncc3)C2=O)c1,.,.,.,.,.
CC1CCC(NC(=O)Nc2cccs2)CC1 (configuration not stated),.,.,?,.,.
CCc1ccc(/C=N/NC(=O)c2nnn(-c3nonc3N)c2CN2CCOCC2)cc1,.,.,?,.,?
COc1ccc(N(C(=O)C(C)C)S(=O)(=O)c2cccc3cccnc23)cc1,.,.,.,.,.
CN(C)CC(=O)Nc1ccc(S(N)(=O)=O)cc1,14µM,.,.,.,.
O=C(c1ccc2nc(N3CCCCC3)sc2c1)N1CCN(c2ccccn2)CC1,.,.,56µM,.,.
COc1ccc(C(=O)Nc2ccccc2C(=O)N2CCCCCC2)cc1OC,.,.,.,.,.
CC(C)CCNC(=O)C(NS(=O)(=O)c1ccc2c(c1)c(=O)n(C)c(=O)n2C)c1ccccc1 (configuration not stated),.,.,8.9µM,.,.
O=C(Oc1coc(CSc2ncccn2)cc1=O)c1ccco1,.,89µM,.,.,/
Cc1nc2c(C(=O)N3CCOCC3)cnn2c(C)c1Cc1cccc(Cl)c1,/,.,50µM,/,.
O=C(Cn1ncc2c3ccccc3n(Cc3ccccc3F)c2c1=O)NCCCc1ccccc1,.,/,.,.,?
O=C(NC(=S)Nc1cc(-c2nc3ccccc3[nH]2)ccc1Cl)c1ccc2c(c1)OCO2,.,?,45µM,.,.
S=c1[nH]nc(COc2ccccc2)n1/N=C/c1cccc(Cl)c1Cl,?,.,?,.,.
